Results filed as inconclusive are left out. Where a call stands in place of a potency, no number is given. The source made the active and inactive calls. Calls come from the whole dose curve; as a rule, active = well fitted activation curve with a large enough effect; inconclusive = small, poorly fitted or top-dose-only effect; inactive = flat fitted curve, though single readings scatter. Where a SMILES comes first, the peptide text is derived from it. Bridges are numbered along the chain shown (N, C = ends). [ ]: non-standard residue; d: D form. The star is where a group is joined. X1 = CCC(C)C(N)C1=NC(C(=O)*)CS1; dOrn = NCCC[C@@H](N)C(=O)O

The assay in a line: Primary redox qHTS assay for identification of artifact compounds. (AID 1845223). Particulars: Amplex Red/HRP redox cycling with DTT, fluorescence; series mostly up to 53.8 µM. Put shortly:
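Amplex Red (25 uM) and HRP (250 mU/mL) in HBSS, with compounds for 15 min, then 250 uM DTT for 30 min, room temperature, dark. Fluorescence 525/598 nm read; normalized to DMSO and 10 uM DA3003; Hill fit.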
Take `COc1cc(COC2OC(CO)C(O)C(O)C2O)cc(OC)c1O` (stereo not given): the Potency entry was “inactive”.
Same read-out and setting: the result for `CC(C)(O)C1CCC2(C)C3C(O)C4C(C13)C42CO` (stereo not given) reads “inactive”.
On the same count and under the same terms, the result for `CC(/C=C/C1(O)C(C)(C)CC(O)CC1(C)O)OC1OC(CO)C(O)C(O)C1O` (stereo not given) reads “inactive”; that for `C=C1CC23CCC4[C@@](C)(CCC[C@@]4(C)C(=O)O)C2CCC1C3` (stereo not given in full), “inactive”; that for `OCCc1ccc(O[C@@H]2O[C@H](CO)[C@@H](O)[C@H](O)[C@H]2O)c(O)c1`, “inactive”.
For `C[C@H]1[C@H](C)CC[C@]2(C(=O)O[C@@H]3O[C@H](CO)[C@@H](O)[C@H](O)[C@H]3O)CC[C@]3(C(=O)O)C(=CCC4[C@@]5(C)CC[C@H](O[C@@H]6O[C@H](CO)[C@@H](O)[C@H](O)[C@H]6O)C(C)(C)C5CC[C@]43C)[C@H]12` (stereo not given in full), the redox activity (% of DA3003) is 2.24% [at 11.5 µM] (inactive).
For `OC[C@H]1O[C@@H](n2cnc3c2NC=NC[C@H]3O)C[C@@H]1O`, the Potency result was “inactive”.
As for `OCC1=CC[C@@H]2C=CO[C@@H](O[C@@H]3O[C@H](CO)[C@@H](O)[C@H](O)[C@H]3O)[C@H]12`, the Potency result is “inactive”.
For `C/C=C(\C)C(=O)OC[C@H]1O[C@H](O[C@H]2O[C@H](CO)[C@@H](OC(=O)/C(C)=C/C)[C@H](O)[C@H]2O[C@@H]2O[C@H](CO)[C@@H](O)[C@H](O)[C@H]2O)[C@H](O[C@@H]2O[C@H](CO)[C@@H](O)[C@H](O)[C@H]2O)[C@@H](O)[C@@H]1O`, the redox activity (% of DA3003) was 3.6% [at 11.5 µM] (inactive).
On to `CCOC(=O)c1c(C)nn(-c2cccc([N+](=O)[O-])c2)c1C`, for which the Potency result was “inactive”.
Same read-out and setting: the result for `COc1cc(N2CCC(N(C)C)CC2)ccc1Nc1ncc(Cl)c(Nc2ccccc2P(C)(C)=O)n1` reads “inactive”; that for `CCC(C)C(N)C1=NC(C(=O)N[C@@H](CC(C)C)C(=O)N[C@H](CCC(=O)O)C(=O)N[C@H](C(=O)N[C@H]2CCCCNC(=O)[C@H](CC(N)=O)NC(=O)[C@@H](CC(=O)O)NC(=O)[C@H](Cc3cnc[nH]3)NC(=O)[C@@H](Cc3ccccc3)NC(=O)[C@H]([C@@H](C)CC)NC(=O)[C@@H](CCCN)NC2=O)[C@@H](C)CC)CS1` (stereo not given in full) (X1-L[dE]IK[dOrn]I[dF]H[dD]N; lactam 4-C), “inactive”.
Turning to `COc1ccc(C2=CC(=O)OC2Cc2ccc(O)cc2)c(O)c1` (stereo not given), the Potency entry is “inactive”.
Still for that read-out and setting: for `O=C(NCc1ccc(OC(F)(F)F)cc1)C1c2ccccc2C(=O)N1C1CCOCC1` (stereo not given) the value was “inactive”.
The same measure, in the same setting: the result for `O=C(O[C@H]1[C@@H]2C=CO[C@@H](O[C@@H]3O[C@H](CO)[C@@H](O)[C@H](O)[C@H]3O)[C@@H]2[C@@]2(CO)O[C@@H]12)c1ccc(O)cc1` reads “inactive”; that for `Cc1cc(O)c(C(C)C)cc1O[C@@H]1O[C@H](CO)[C@@H](O)[C@H](O)[C@H]1O`, “inactive”.
Still for that read-out and setting: the result for `COC(=O)C1C(c2ccc(O)cc2)C(C(=O)OC)C1c1ccc(O)cc1` (stereo not given) reads “inactive”.
Consider `CCOC(=O)N1CCC(NCCNC(=O)c2ccccc2C)CC1`, for which the Potency entry was “inactive”.
Still for that read-out and setting: the result for `CC(=O)Oc1cc2c(s1)CCN([C@H](C(=O)C1CC1)c1ccccc1F)C2` reads “inactive”; that for `CC1CCC23COC(=O)C2=CC(O)CC3C1(C)CCC1=CC(=O)OC1O` (stereo not given), “inactive”.
Take `CNC(=O)COC(=O)NCCC1CCN(c2cccc(C)n2)CC1`: the Potency entry was “inactive”.
Consider `C=CC(C)(O)CO[C@@H]1O[C@H](CO)[C@@H](O)[C@H](O)[C@H]1O` (stereo not given in full), for which the Potency result is “inactive”.
Consider `C[C@]12CC[C@@H]3c4ccc(O[C@@H]5O[C@H](C(=O)O)[C@@H](O)[C@H](O)[C@H]5O)cc4CC[C@H]3[C@@H]1CCC2=O`, for which the Potency result was “inactive”.
Still for that read-out and setting: the result for `CC(=O)c1c(C)cc(O)cc1O[C@@H]1O[C@H](CO)[C@@H](O)[C@H](O)[C@H]1O` reads “inactive”; that for `O=C1[C@H](O[C@@H]2O[C@H](CO)[C@@H](O)[C@H](O)[C@H]2O)Oc2ccccc2N1O`, “inactive”; that for `CC(=O)N(O)CCCCCN1C(=O)CCC1=O`, “inactive”.
Still for that read-out and setting: the result for `CC(C)(O)C1=CCC23COC(C2)C(O)(C(=O)O)CCC13` (stereo not given) reads “inactive”; that for `Nc1ccn([C@@H]2C(F)=C(CO)[C@@H](O)[C@H]2O)c(=O)n1`, “inactive”; that for `O=C(c1ccccn1)c1cnn2c(-c3ccncc3)ccnc12`, “inactive”.
Still for that read-out and setting: the result for `COC(=O)C1=CO[C@@H](O[C@@H]2O[C@H](CO)[C@@H](O)[C@H](O)[C@H]2O)[C@@H]2[C@@H](C(=O)OC)[C@@H](O)C(O)[C@H]12` (stereo not given in full) reads “inactive”; that for `C[C@@H]1CC[C@]2(C)C3(C)CC[C@@]2(OC3=O)[C@@]12C[C@H](c1ccoc1)OC2=O`, “inactive”.
For the molecule `CC1(C)C(O)CCC2(C)C1C(O)C=C1COC(=O)C12O` (stereo not given), the Potency entry was “inactive”.
Still for that read-out and setting: the result for `CC1CCC(=O)CC(O)C(O)CC(=O)O1` (stereo not given) reads “inactive”.
On the same count and under the same terms, the result for `C=C1CC23CC1(O)CCC2C1=CC2OC(=O)C(C)(C2O)C1C3C(=O)O` (stereo not given) reads “inactive”; that for `CC1C/C=C/C=C\CCCCC(O)C/C=C/C(=O)O1` (stereo not given), “inactive”; that for `CC(=O)OC[C@]1(O)[C@H]2[C@H](OC(=O)CC(C)C)OC=C(CO[C@@H]3O[C@H](CO)[C@@H](O)[C@H](O)[C@H]3O)[C@H]2C[C@@H]1O`, “inactive”.
Still for that read-out and setting: the result for `CC1C(=O)CC2C3C(O)CC(C(=O)O)C12CC3(C)C` (stereo not given) reads “inactive”; that for `CC(NC(=O)CC(=O)O)c1nc2ccccc2c(=O)[nH]1` (stereo not given), “inactive”.
For the molecule `O=C(Nc1cccnn1)N1CCC(=Cc2cccc(Oc3ccc(C(F)(F)F)cn3)c2)CC1`, the Potency entry was “inactive”.
On to `Cn1c(=O)cc(N2CCCC(N)C2)n(Cc2ccccc2C#N)c1=O` (stereo not given), for which the Potency entry is “inactive”.

The record behind these values is PubChem BioAssay (NCATS).
